From the supplement of paper PMC10981050 come the findings set out here.

Structures can show the parent of a compound that is named as a salt.

The first test concerns K562. Description: cell viability relative to vehicle control; higher = less cytotoxic. The conditions noted are these: 10 µM; SRSF2 genotype: SRSF2 wt/wt. A digest of the protocol: (§1)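 CRISPR-edited SRSF2 P95 mutant and isogenic wild-type clones of four leukaemia lines were screened against Selleck bioactive, kinase and epigenetic probe libraries, with identity-inconsistent compounds removed. Compounds were acoustically dispensed into 384-well plates at a single 10 µM dose, with 2000 cells in 50 µL medium per well. After 48 h, supernatant was removed and CellTiter-Glo luminescence was read. Viability was expressed as percent of the on-plate DMSO vehicle control, analysed in Genedata Screener.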
What is called cell viability is a read-out of living cells in per cent, often relative to untreated cells. Consider `C[C@H](Nc1ncnc2[nH]cnc12)c1cc2ccc(F)cc2nc1-c1ccccn1`, for which the cell viability worked out at 91.5%. For the compound `CC1(C)[C@@H](O[C@H]2O[C@H](C(=O)O)[C@@H](O)[C@H](O)[C@H]2O[C@@H]2O[C@H](C(=O)O)[C@@H](O)[C@H](O)[C@H]2O)CC[C@]2(C)[C@H]3C(=O)C=C4[C@@H]5C[C@@](C)(C(=O)O)CC[C@]5(C)CC[C@@]4(C)[C@]3(C)CC[C@@H]12` [Dipotassium glycyrrhizinate], the cell viability was 102%. As to `O=C(NC1(c2ccccc2)CC1)c1c(CN2CCC(N3CCCCC3)CC2)c(-c2cccc(C(F)(F)F)c2)nc2cc(Br)ccc12`, the cell viability came to 11.8%. Turning to `O=c1cc(-c2ccc(O)cc2)oc2cccc(O)c12` [4',5-Dihydroxyflavone], the cell viability was 89.7%.

Take `C[C@@H]1CC[C@H]2C(C)(C)[C@H]3C[C@@]12CC[C@@]3(C)O` [Cedrol]: the cell viability was found to be 96.6%.

Take `N#Cc1cc2cc(CN3CCC(Nc4ncnc5sc(CC(F)(F)F)cc45)CC3)ccc2[nH]1`: the cell viability amounted to 19.3%. The same measure, in the same setting: the value for `CCC(CC)(NC(=O)C(C)C)C(=O)N[C@@H](CCCN=C(N)N)C(=O)NC1(C(=O)NC(c2ccc(F)cc2)c2ccc(F)cc2)CCCC1` was 106%; that for `CNCCc1ccccn1` [Betahistine] was 102%. Regarding `O=C(O)c1ccc(O)cc1` [4-Hydroxybenzoic acid], the cell viability was 98.8%. As to `CC(C)C(=O)Nc1ccc([N+](=O)[O-])c(C(F)(F)F)c1` [Flutamide (Eulexin)], the cell viability amounted to 101%.

Another test has as its system MARIMO. The description is as above. The conditions noted are these: 10 µM; SRSF2 genotype: SRSF2 P95H/wt. The gist of the method:
as §1
For the compound `O=C(Nc1cccc(Cl)c1)Nc1ncc(CCNc2ncnc3ccsc23)s1` [SNS-314 Mesylate], the cell viability was determined as 68.8%. On to `O=C(c1cn(Cc2cncn2Cc2ccc(Br)cc2)cc1-c1cccc2ccccc12)N1CCOCC1`, for which the cell viability was 34.1%.

For the compound `COc1cc(N2CCN(C)CC2)ccc1Nc1nccc(-c2cn(C)c3cnccc23)n1`, the cell viability worked out at 41%. For `O=c1c(-c2ccc(O)cc2)coc2cc(O[C@@H]3O[C@H](CO)[C@@H](O)[C@H](O)[C@H]3O)ccc12` [Daidzin], the cell viability was 91.7%. Take `COc1nc(C)cnc1NS(=O)(=O)c1cccnc1-c1ccc(-c2nnco2)cc1` [Zibotentan (ZD4054)]: the cell viability came to 99%.

In the case of `Nc1ccc(-c2cccc(C(=O)Nc3cnc4nc(N5CCOCC5)oc4c3)n2)cn1`, the cell viability is 98.3%.

`C[C@@H]1CC[C@@]2(OC1)O[C@H]1C[C@H]3[C@@H]4CC=C5C[C@@H](O[C@@H]6O[C@H](CO)[C@@H](O)[C@H](O)[C@H]6O)CC[C@]5(C)[C@H]4CC[C@]3(C)[C@H]1[C@@H]2C` [Trillin]: the cell viability came to 76.7%. Regarding `CCCC(C)NC(=O)c1ccc(Cl)c(Cl)c1` (stereo not given), the cell viability was found to be 90.5%. On to `C[C@@H]1C/C=C/C=C/C=C/C=C/[C@H](O[C@@H]2O[C@H](C)[C@@H](O)[C@H](N)[C@@H]2O)C[C@@H]2O[C@](O)(C[C@@H](O)C[C@H]3O[C@@H]3/C=C/C(=O)O1)C[C@H](O)[C@H]2C(=O)O` [Natamycin], for which the cell viability turned out to be 100%.

On to `CN1CCN(c2ccc(Nc3ncc4cc(C#N)c(=O)n(C5CCCC5)c4n3)cc2)CC1`, for which the cell viability worked out at 60.4%.

Turning to `COc1ccc(-c2oc3c(CC=C(C)C)c(O[C@@H]4O[C@H](CO)[C@@H](O)[C@H](O)[C@H]4O)cc(O)c3c(=O)c2O[C@@H]2O[C@@H](C)[C@H](O)[C@@H](O)[C@H]2O[C@@H]2O[C@@H](C)[C@H](O)[C@@H](O)[C@H]2O)cc1` [Epmedin C], the cell viability was 100%. On the same count and under the same terms, then `CC1=C(CC[C@@H](C)CO[C@@H]2O[C@H](CO)[C@@H](O)[C@H](O)[C@H]2O)O[C@H]2C[C@H]3[C@@H]4CC=C5C[C@@H](O[C@@H]6O[C@H](CO)[C@@H](O[C@@H]7O[C@@H](C)[C@H](O)[C@@H](O)[C@H]7O)[C@H](O)[C@H]6O[C@@H]6O[C@@H](C)[C@H](O)[C@@H](O)[C@H]6O)CC[C@]5(C)[C@H]4CC[C@]3(C)[C@@H]12` [Pseudoprotodioscin], with 99.3%; and `O=C(NC[C@H](O)CN1CCc2ccccc2C1)c1cc(NC2COC2)ncn1`, with 87.6%; and `CCCc1cc(C)[nH]c(=O)c1CNC(=O)c1cc(-c2ccc(N3CCN(C)CC3)nc2)nc2c1cnn2C(C)C`, with 85.6%.

In the case of `Cc1cc(NS(=O)(=O)c2ccc(N)cc2)nc(C)n1` [sulfaisodimidine], the cell viability worked out at 106%. The same measure, in the same setting: then `Cn1cnc(-c2cc3nccc(Oc4ccc(NC(=S)NC(=O)Cc5ccccc5)cc4F)c3s2)c1`, with 87.8%; and `Fc1ccc(C(c2ccc(F)cc2)N2CCN(C/C=C/c3ccccc3)CC2)cc1` [Flunarizine 2HCl], with 50.4%; and `CNc1cccc(CCOc2ccc3c(c2)CN(CC(F)(F)F)C(=O)[C@H](CC(=O)O)C3)n1`, with 96.1%. Regarding `Cc1cccc(-c2[nH]c(C(C)(C)C)nc2-c2ccc3c(c2)OCO3)n1`, the cell viability was determined as 61.4%. For the compound `CCOc1ccc(Cc2cc([C@]34OC[C@](CO)(O3)[C@@H](O)[C@H](O)[C@H]4O)ccc2Cl)cc1` [Ertugliflozin], the cell viability came to 104%. The same measure, in the same setting: then `COC(=O)[C@H](c1ccccc1Cl)N1CCc2sccc2C1` [Clopidogrel (Plavix)], with 78.9%; and `CCCCCCCCCCCCCCCC(=O)OC` [Methyl palmitate], with 99%.

Consider `O=[N+]([O-])c1ccc(S(=O)(=O)N2CCN(c3ccnc4cc(Cl)ccc34)CC2)c([N+](=O)[O-])c1`, for which the cell viability is 27.1%. For the compound `Clc1ccc(COC(Cn2ccnc2)c2ccc(Cl)cc2Cl)c(Cl)c1` (stereo not given) [Miconazole (Monistat)], the cell viability worked out at 61.1%. On the same count and under the same terms, then `C[n+]1cc2c3c(ccc2c2ccc4cc5c(cc4c21)OCO5)OCO3` [Sanguinarine chloride], with 0.3%. `CC1(C)Cc2c(sc(NC(=O)c3ccn[nH]3)c2C(N)=O)C(C)(C)O1`: the cell viability stood at 96.6%. Same read-out and setting: then `CCN=C1N[C@@H]2[C@@H](O)[C@H](O)[C@@H](CO)O[C@@H]2S1` [Thiamet G], with 103%; and `O=C(c1cccc(Cl)c1F)N1CCN(Cc2cccc(Nc3nccs3)n2)CC1`, with 87.8%; and `O=C(Cn1ccnc1[N+](=O)[O-])NCc1ccccc1` [Benznidazole], with 96.6%. For the compound `CC[C@@]1(O)C(=O)OCc2c1cc1n(c2=O)Cc2cc3cc(O)ccc3nc2-1` [Hydroxy Camptothecine], the cell viability stood at 4.88%. Regarding `C[C@H](Nc1ncnc2[nH]cnc12)c1cc2ccc(F)cc2nc1-c1ccccn1`, the cell viability turned out to be 81.5%.

For the compound `CC1(C)[C@@H](O[C@H]2O[C@H](C(=O)O)[C@@H](O)[C@H](O)[C@H]2O[C@@H]2O[C@H](C(=O)O)[C@@H](O)[C@H](O)[C@H]2O)CC[C@]2(C)[C@H]3C(=O)C=C4[C@@H]5C[C@@](C)(C(=O)O)CC[C@]5(C)CC[C@@]4(C)[C@]3(C)CC[C@@H]12` [Dipotassium glycyrrhizinate], the cell viability stood at 103%. Regarding `O=C(NC1(c2ccccc2)CC1)c1c(CN2CCC(N3CCCCC3)CC2)c(-c2cccc(C(F)(F)F)c2)nc2cc(Br)ccc12`, the cell viability amounted to 66.8%. On to `O=c1cc(-c2ccc(O)cc2)oc2cccc(O)c12` [4',5-Dihydroxyflavone], for which the cell viability came out at 84.4%.

For `C[C@@H]1CC[C@H]2C(C)(C)[C@H]3C[C@@]12CC[C@@]3(C)O` [Cedrol], the cell viability stood at 103%. Take `N#Cc1cc2cc(CN3CCC(Nc4ncnc5sc(CC(F)(F)F)cc45)CC3)ccc2[nH]1`: the cell viability is 44.3%. As for `CCC(CC)(NC(=O)C(C)C)C(=O)N[C@@H](CCCN=C(N)N)C(=O)NC1(C(=O)NC(c2ccc(F)cc2)c2ccc(F)cc2)CCCC1`, the cell viability was 93.8%. The same measure, in the same setting: then `CNCCc1ccccn1` [Betahistine], with 100%; and `O=C(O)c1ccc(O)cc1` [4-Hydroxybenzoic acid], with 93.4%. Regarding `CC(C)C(=O)Nc1ccc([N+](=O)[O-])c(C(F)(F)F)c1` [Flutamide (Eulexin)], the cell viability was determined as 90.3%.
